# Only some compounds are listed: those with a hit (about 12% of all), similar ones and a draw of the others.
# HP1b binding inh = blocks HP1-beta chromodomain binding to methylated histone tails; Potency, µM (series often up to 114 µM), usual class: inhibitors; P83916; AID 540317; AlphaScreen HP1-beta / biotin-H3K9me3 peptide binding; 0.56% of 390,000 active; note: nearly all actives have a fitted effect of over 70% in size
#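 HP1-beta protein (50 nM final) preincubated 30 min at room temperature with biotinylated H3(1-18)K9me3 peptide (50 nM) in PBS pH 7.4, 0.01% Tween-20, then compound added for 30 min. AlphaScreen streptavidin donor/nickel chelate acceptor beads (10 ug/mL final), 30 min dark, luminescence read.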
# PLK1 PBD inh = blocks phosphopeptide binding to human PLK1 polo-box domain; Potency, µM, usual class: inhibitors; AID 720504; Plk1 PBD binding of FITC phosphopeptide, fluorescence polarization; P53350; 2.8% of 360,000 active; note: series mostly up to about 57 µM; nearly all actives have a fitted effect of over 65% in size
# Target sequence (P53350 whole entry, looked up, the tested form may be a part): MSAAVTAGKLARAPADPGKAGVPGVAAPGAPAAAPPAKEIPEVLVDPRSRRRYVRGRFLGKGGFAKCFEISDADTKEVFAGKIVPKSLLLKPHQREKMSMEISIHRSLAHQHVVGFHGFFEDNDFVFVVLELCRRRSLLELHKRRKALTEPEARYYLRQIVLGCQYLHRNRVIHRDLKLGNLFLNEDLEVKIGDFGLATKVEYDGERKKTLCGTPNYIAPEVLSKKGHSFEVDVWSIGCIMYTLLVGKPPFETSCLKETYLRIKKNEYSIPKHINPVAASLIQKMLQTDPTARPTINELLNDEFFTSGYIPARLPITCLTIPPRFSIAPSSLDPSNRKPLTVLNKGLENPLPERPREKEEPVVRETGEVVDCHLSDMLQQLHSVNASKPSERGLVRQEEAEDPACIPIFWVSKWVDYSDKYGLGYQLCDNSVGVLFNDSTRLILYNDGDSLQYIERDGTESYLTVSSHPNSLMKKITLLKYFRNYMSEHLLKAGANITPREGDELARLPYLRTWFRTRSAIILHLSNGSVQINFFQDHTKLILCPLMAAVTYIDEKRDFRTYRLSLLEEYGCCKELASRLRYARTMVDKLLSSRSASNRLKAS
# G9a inh = G9a (human) methyltransferase inhibition. Q96KQ7. G9a H3K9 monomethylation, AlphaScreen, 2 h. Potency, µM (titrated, usually from 102 µM), hits mostly inhibitors. 8.8% of 350,000 active. AID 504332; note: nearly all actives have a fitted effect of over 75% in size
#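 Step 1: enzyme (final 20 nM) with compound, 15 min RT. Step 2: substrate peptide 500 nM and SAM 20 uM, 2 h RT. Step 3: anti-H3K9me1 antibody and AlphaScreen beads, 10 min, then plate read.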
# Sfp inh = inhibitors of Bacillus subtilis Sfp phosphopantetheinyl transferase; Q9F4F7; Biochemical Sfp PPTase activity, qHTS; Potency, µM, most hits filed as inhibitors; 3.5% of 310,000 active; AID 1490;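 note: the enzyme is Sfp with the accession as filed and its product quenches rhodamine fluorescence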
#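 After 15 min at room temperature with compound, 15 nM Sfp received 5 uM rhodamine-CoA plus 12.5 uM BHQ-2-ybbR (50 mM Hepes pH 7.6, 10 mM MgCl2). Rate came from the fluorescence difference over 30 min, ex 525/em 598 nm.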
# JMJD2A Tudor inh = blocks the human JMJD2A Tudor domain; AID 504339; Potency, µM (doses to about 114 µM), actives largely listed as inhibitors; AlphaScreen JMJD2A-Tudor / H3K4me3 peptide binding; 4.4% of 390,000 active; note: nearly all actives have a fitted effect of over 50% in size
# BAZ2B block = inhibitors of human BAZ2B bromodomain; Q9UIF8; AlphaScreen BAZ2B-H3K14Ac peptide displacement; Potency, µM (highest dose often 114 µM), usual class: inhibitors; 4.4% of 360,000 active; note: nearly all actives have a fitted effect of over 60% in size
#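 AlphaScreen displacement of biotin-H3(5-23)K14Ac peptide (50 nM final) from BAZ2B (50 nM final) in PBS pH 7.4, 0.01% Tween-20; complex preformed 30 min RT, then compounds (top 110 uM) 30 min RT, beads 20 min dark.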
# Hits are given with their value; n = inactive; u = inconclusive; x = no result given; [ ] = remark or other dose. Calls come from the whole dose curve; as a rule, active = well fitted curve in the direction sought with a large enough effect; inconclusive = small, poorly fitted or top-dose-only effect, or another doubt; inactive = no such curve, though single readings can be large; an effect the other way counts as inactive or inconclusive.
SMILES,HP1b binding inh,PLK1 PBD inh,G9a inh,Sfp inh,JMJD2A Tudor inh,BAZ2B block
CCn1c(-c2ccc(F)cc2)n[nH]c1=S,n,n,u,n,5µM,n
C=CCOC(=O)C1CC=CCC1C(=O)Oc1ccc(F)cc1F (stereo unspecified),n,n,n,n,n,n
CS(=O)(=O)c1cccc(C(=O)Nc2nnc(C3=COCCO3)o2)c1,n,u,n[0.501 µM],x,3.2µM,18µM
CCN1CCN(c2nc(NCCO)c3ccccc3n2)CC1,n,n,40µM,n,n,n
CCS(=O)(=O)C1=NN2C(=N)/C(=C\c3ccc(OCCOc4cccc(OC)c4)c(OC)c3)C(=O)N=C2S1,n,23.8µM,56.2µM,n,56.2µM,35.5µM
CCOC(=O)C1CCCN(C/C=C/c2ccccc2)C1 (stereo unspecified),u,n,40µM,n,22µM,u
CCOc1ccc2nc(NC3=NC(c4ccc(OC)cc4)CC(=O)N3)nc(C)c2c1 (stereo unspecified),u,n,10µM,22µM,79µM,n
Cc1cccc2cc(CN(Cc3nnnn3C3CCCCC3)C3CCCC3)c3nnnn3c12,n,n,n,n,n,n
Cc1ccc(OCC(=O)NCCCNC(=O)c2ccccn2)cc1C,n,n,n,n,n,n
Cn1cc(S(=O)(=O)N2CCCCC2)cc1C(=O)Nc1cccc(C#N)c1,n,x,n,x,n,n
CN(C)CCCNCC(=O)c1c(-c2ccccc2)n(C)c2ccccc12,u,n,n,40µM,4.5µM,n
COc1ccccc1C1C(C(=O)Nc2ccccc2)=C(C)Nc2nc(-c3ccccc3)nn21 (stereo unspecified),n,x,n,x,n,n
CC(=O)c1ccc(S(=O)(=O)NCCC(=O)OCC(=O)N2CCCC2=O)cc1,n,n,n,x,n,n
Cn1c(=O)cc(OCCCC(=O)NCc2ccco2)c2ccccc21,n,n,n[12.7 µM],n,n,n
CC(C)c1ccc(N(CC(=O)O)S(=O)(=O)c2cccnc2)cc1,n,26.7µM,n,n,89.1µM,n
c1ccc(CNc2nc(N3CCOCC3)nc(N3CCOCC3)n2)cc1,n,n,n,n,n,n
Cc1c(Nc2ncccc2C(=O)O)cccc1C(F)(F)F,n,n,n,n,n,n
Cc1cc(C)c(-n2[nH]nnc2=S)c(C)c1,n,29.9µM,14.1µM,28.2µM,31.6µM,u
COc1cc(C(=S)N2CCCC2)ccc1O,n,27µM,14µM,u,n,n
COC(=O)c1ccccc1NC(=O)CSc1nc2ccccc2nc1Cc1ccccc1OC,n,x,n,x,n,n
CCC(=O)Nc1ccc(N2CCC(C)CC2)cc1,n,n,8.9µM,n,n,n
Cc1c(NC(=O)CN(c2ccc(F)cc2)S(=O)(=O)c2ccccc2)c(=O)n(-c2ccccc2)n1C,n,n,45µM,n,n,u
Cc1cccc(CS(=O)(=O)c2ncc(Cl)c(C(=O)Nc3nnc(C(C)C)s3)n2)c1,n,u,u,n,u,u
CC(C)CC(=O)Nc1ccc(C(=O)NNC(=S)NC(=O)C2CCCCC2)cc1,n,n,u,n,89µM,n
CCOC(=O)c1ccc(N2C(=O)C=CC2=O)cc1,20µM,3.8µM,u,3.5µM,22µM,u
SMILES,HP1b binding inh,PLK1 PBD inh,G9a inh,Sfp inh,JMJD2A Tudor inh,BAZ2B block
COCCNC(=O)CSc1nc(-c2ccccc2C)nc2c1c(=O)n(C)c(=O)n2C,n,x,n,x,n,n
CC[C@H](C)[C@H](NC(N)=O)C(=O)NCCc1ccc(Cl)cc1Cl,n,n,n,n,n,n
O=C(NC(=S)Nc1ccc(F)cc1)c1ccc2c(c1)OCCO2,n,n,u,n,n,u
CCC(=O)Nc1ccc(C(=O)CN2CCC(C)CC2)cc1,x,x,10µM,n,x,n
Fc1ccccc1-c1n[nH]c(=S)n1C1CC1,x,x,8.9µM,n,x,n
COc1ccc(NC(=O)CCCC(=O)O)cc1Cl,n,n,n,n,n,n
COc1cc(C2CC(=O)Oc3c(C(CCN4CCN(c5ccccc5)CC4)c4ccc(N(C)C)cc4)c(OC)cc(OC)c32)cc(OC)c1OC (stereo unspecified),u,n,u,n,8.9µM,7.9µM
CCN(CC)c1ccc(NC(=O)COCc2cc(-c3ccc4c(c3)OCO4)on2)c(C)c1,u,x,4.5µM,x,20µM,22µM
CCOc1ccc(NC2CCCCC2NS(=O)(=O)c2ccccc2)cc1 (stereo unspecified),u,n,u,n,56.2µM,44.7µM
COC(=O)c1ccc([C@H]2Nc3ccc(S(=O)(=O)Nc4ccc(C)cc4)cc3[C@H]3C=CC[C@H]32)cc1,n,x,3.5µM,x,u,u
COc1ccc(C(=O)NC(=S)Nc2ccccc2N2CCOCC2)cc1Br,u,n,n,n,u,u
COc1cccc(/C=N/c2oc(-c3ccccc3)cc2C#N)c1O,n,n,n,u,n,u
Cc1cc(CNC(=O)CC2C(=O)NCCN2Cc2ccccc2C(F)(F)F)nn1C (stereo unspecified),n,n,u,n,n,n
CCc1ccc(NC(=O)CSc2ccc3nc(-c4ccc(OC)cc4)cn3n2)cc1,n,x,n,x,n,n
CCN1/C(=C/c2ccc3cc(C)cc(C)c3[n+]2CC)Sc2cc(C)ccc21,u,n,16µM,10µM,16µM,u
Cn1c(=O)n(C)c2cc(/C=N/NC(N)=S)ccc21,n,n,20µM,31.6µM,n,n
O=C(CSc1nccn1Cc1ccc(Cl)cc1)Nc1ccc2c(c1)OCCO2,n,x,u,x,50µM,u
O=C(CSc1ncnc2nc[nH]c12)c1ccccc1,n,n,u,15.8µM,n,u
O=C(O)CCn1cc(/C=C/C(=O)c2ccc(Cl)cc2)c(-c2ccc(Br)cc2)n1,n,u,79µM,n,n,n
Oc1ccc(/C=N/Nc2ccc(C(F)(F)F)cn2)c(O)c1,x,x,n,n,x,28µM
Cc1cccc(-c2nc3ccccc3c3nncn23)c1,n,n,n,n,n,n
CC(C)OC(=O)CC(=O)CSc1nc2c(cc1C#N)CCCC2,n,n,u,n,n,n
CCN1C(=O)c2ccccc2S(=O)(=O)c2ccc(C(=O)NCc3ccc(C)cc3)cc21,n,x,n,x,n,n
O=C(O)COc1ccc(/C=N/n2c(COc3ccccc3)nc3ccccc3c2=O)cc1,n,n,u,n,n,n
COc1ccc(-c2nnc(SCC(=O)NC3CCCC3)nc2-c2ccc(OC)c(OC)c2)cc1OC,n,x,n,x,n,n
NCCCC[C@H](N)C(=O)N[C@@H](CCCN=C(N)N)C(=O)N1CCC[C@H]1C(=O)N1CCC[C@H]1C(=O)NCC(=O)N[C@@H](Cc1ccccc1)C(=O)N[C@@H](CO)C(=O)N1CCC[C@H]1C(=O)N[C@@H](Cc1ccccc1)C(=O)O,x,x,x,n,x,x

# Bioassay records deposited in PubChem by National Center for Advancing Translational Sciences (NCATS).
